# Reference: PubChem BioAssay
# A number with no mark means an inactive call. A call without a number means that no potency is given here. For some assays here: Potency and affinity values are given separately. Active and inactive are the calls of the source. Unless noted, no rule for the calls is given here.
# Tests used:
# [1] = antimalarial activity against Dd2 strain (AID 2302;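 active = growth inhibition above 50% at the single 2 µM test dose, taken to imply half-maximal potency below 2 µM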); details: P. falciparum Dd2 in RBCs, LDH growth readout, 72 h; at 2 µM; active compounds read high
# [2] = human hepatoma cell viability loss – ATP luminescence, cytotoxicity control for P. falciparum antimalarial project, primary screen (AID 2303;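 active = inhibition above 50%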); details: HepG2 viability, 24-48 h, at 10 µM, active compounds read high
# [3] = biological target: L-lactate dehydrogenase (Plasmodium falciparum (isolate CDC / Honduras)) (UniProt Q27743); test: PfLDH activity inhibition – cell lysate, 3D7 strain, counter-screen for P. falciparum growth inhibition project (AID 2304); details: P. falciparum 3D7 crude extract, LDH APAD/NBT absorbance; at 2 µM; active compounds read high
# Chain of L-lactate dehydrogenase (Plasmodium falciparum (isolate CDC / Honduras)) (Q27743 whole entry, looked up): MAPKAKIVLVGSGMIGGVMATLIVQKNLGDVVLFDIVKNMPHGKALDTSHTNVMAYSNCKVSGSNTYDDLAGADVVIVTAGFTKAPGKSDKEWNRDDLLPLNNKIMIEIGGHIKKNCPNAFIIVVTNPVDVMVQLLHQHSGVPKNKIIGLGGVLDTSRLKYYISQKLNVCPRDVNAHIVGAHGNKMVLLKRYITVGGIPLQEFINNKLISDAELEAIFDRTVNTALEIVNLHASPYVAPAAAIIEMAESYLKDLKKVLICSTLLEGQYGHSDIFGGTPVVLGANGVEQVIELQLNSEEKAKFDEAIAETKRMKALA
# [4] = inhibition of 3D7 malaria parasite growth – strain 3D7 (AID 2306); details: P. falciparum 3D7 erythrocytic growth, LDH absorbance, 72 h; at 2 µM; active compounds read high
# [5] = biological target: Calcium-dependent protein kinase 1 (Plasmodium falciparum (isolate 3D7)) (UniProt P62344); test: PfCDPK1 kinase inhibitors, biochemical, TCAMS library (AID 1159585; cut-off not given, nearly all actives have IC50 up to about 0.98 µM;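 also: inhibitors leave more ATP so luminescence rises with inhibition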); details: recombinant PfCDPK1, Kinase-Glo ATP depletion luminescence
# Chain of Calcium-dependent protein kinase 1 (Plasmodium falciparum (isolate 3D7)) (P62344 whole entry, looked up): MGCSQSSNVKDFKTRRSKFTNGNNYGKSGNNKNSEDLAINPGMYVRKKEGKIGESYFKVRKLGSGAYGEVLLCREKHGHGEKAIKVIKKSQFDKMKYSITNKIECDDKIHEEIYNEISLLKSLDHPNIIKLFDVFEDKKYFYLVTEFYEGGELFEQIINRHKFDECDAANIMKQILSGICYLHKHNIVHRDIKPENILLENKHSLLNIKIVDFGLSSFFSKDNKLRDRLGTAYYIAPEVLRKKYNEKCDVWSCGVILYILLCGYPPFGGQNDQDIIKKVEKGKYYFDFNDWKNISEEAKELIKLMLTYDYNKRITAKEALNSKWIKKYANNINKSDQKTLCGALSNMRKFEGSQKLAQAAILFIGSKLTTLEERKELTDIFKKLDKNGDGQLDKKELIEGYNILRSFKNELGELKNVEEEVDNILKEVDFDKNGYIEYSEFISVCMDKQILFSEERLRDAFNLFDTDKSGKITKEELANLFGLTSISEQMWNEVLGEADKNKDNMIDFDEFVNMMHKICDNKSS
# [6] = biological target: Plasmodium falciparum protein kinase 6 (PK6, PF3D7_1337100) (UniProt Q8IDW1); test: PfPK6 kinase inhibitors, biochemical, TCAMS library (AID 1159586); details: recombinant PfPK6, Kinase-Glo ATP depletion luminescence
# Chain of Plasmodium falciparum protein kinase 6 (PK6, PF3D7_1337100) (Q8IDW1 1-305): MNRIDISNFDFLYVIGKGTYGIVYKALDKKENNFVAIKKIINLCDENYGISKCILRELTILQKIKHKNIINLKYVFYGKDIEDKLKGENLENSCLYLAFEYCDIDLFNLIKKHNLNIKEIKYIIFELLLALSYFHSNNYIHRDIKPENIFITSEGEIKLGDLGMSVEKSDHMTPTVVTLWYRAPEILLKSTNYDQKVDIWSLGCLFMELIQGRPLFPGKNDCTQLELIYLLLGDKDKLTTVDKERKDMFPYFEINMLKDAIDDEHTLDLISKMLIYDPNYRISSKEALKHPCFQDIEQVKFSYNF
# [7] = biological target: Protein kinase 7 (PK7), Plasmodium falciparum 3D7 (PF3D7_0213400) (UniProt Q7YTF7); test: inhibition of Plasmodium PK7 catalytic activity – biochemical, TCAMS antimalarial set, Kinase-Glo luminescence (AID 1159587); details: recombinant PfPK7, Kinase-Glo ATP depletion luminescence
# Chain of Protein kinase 7 (PK7), Plasmodium falciparum 3D7 (PF3D7_0213400) (Q7YTF7 1-343): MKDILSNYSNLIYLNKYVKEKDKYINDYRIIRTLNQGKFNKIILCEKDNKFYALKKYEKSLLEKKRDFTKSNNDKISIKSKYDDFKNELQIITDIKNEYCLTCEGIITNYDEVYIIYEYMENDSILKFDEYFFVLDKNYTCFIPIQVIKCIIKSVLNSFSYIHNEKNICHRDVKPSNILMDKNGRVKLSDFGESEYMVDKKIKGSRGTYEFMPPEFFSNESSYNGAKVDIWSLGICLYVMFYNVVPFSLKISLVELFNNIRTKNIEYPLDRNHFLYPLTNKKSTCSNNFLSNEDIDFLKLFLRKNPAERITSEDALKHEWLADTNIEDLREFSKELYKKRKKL
# [8] = biological target: Calcium-dependent protein kinase 4 (Plasmodium falciparum (isolate 3D7)) (UniProt Q8IBS5); test: PfCDPK4 kinase inhibitors, biochemical, TCAMS library (AID 1159588; cut-off not given, nearly all actives have IC50 up to about 0.91 µM); details: recombinant PfCDPK4, Kinase-Glo ATP depletion luminescence
# Chain of Calcium-dependent protein kinase 4 (Plasmodium falciparum (isolate 3D7)) (Q8IBS5 whole entry, looked up): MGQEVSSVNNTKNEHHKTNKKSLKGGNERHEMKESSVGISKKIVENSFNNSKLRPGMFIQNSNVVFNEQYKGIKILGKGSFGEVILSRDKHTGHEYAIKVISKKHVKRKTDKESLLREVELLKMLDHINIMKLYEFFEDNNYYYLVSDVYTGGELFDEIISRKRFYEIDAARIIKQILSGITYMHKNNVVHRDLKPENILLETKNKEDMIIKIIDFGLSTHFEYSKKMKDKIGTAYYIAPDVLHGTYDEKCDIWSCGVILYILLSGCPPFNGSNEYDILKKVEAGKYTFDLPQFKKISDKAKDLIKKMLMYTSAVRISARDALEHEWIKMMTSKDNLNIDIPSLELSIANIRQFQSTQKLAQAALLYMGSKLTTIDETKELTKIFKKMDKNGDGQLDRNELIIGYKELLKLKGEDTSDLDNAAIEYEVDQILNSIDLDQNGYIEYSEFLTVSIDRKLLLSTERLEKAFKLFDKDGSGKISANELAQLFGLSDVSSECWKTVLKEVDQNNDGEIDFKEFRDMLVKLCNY
Compound,growth inhibition [1],inhibition [2],inhibition [3] [%],growth inhibition [4],outcome [5],outcome [6],outcome [7],outcome [8]
O=c1cc(NCCCNCc2cccc(SC(F)(F)F)c2)[nH]c2ccccc12,94% (active),-9%,6,100% (active),inactive,inactive,inactive,inactive
CCOC(=O)c1cccc(NC(=O)Nc2cc(C)nc3ccccc23)c1,90% (active),14%,0,100% (active),inactive,inactive,inactive,inactive
COc1ccccc1N1CCN(Cc2c(NC(C)=O)sc(C)c2C)CC1,80% (active),9%,3,95% (active),inactive,inactive,inactive,inactive
COc1ccc(NC(=O)Nc2nc(-c3ccc(Cl)c(C)c3)cs2)cc1N1CCN(C)CC1,89% (active),9%,0,99% (active),inactive,inactive,inactive,inactive
COc1ccc(-c2ccc(NC(=O)c3ccc(Cl)cc3)cc2)cc1CN(C)CCO,43%,43%,0,92% (active),inactive,inactive,inactive,inactive
O=C(NC1CCN(Cc2ccccc2)CC1)c1ccc(-c2nc3cc(Cl)c(Cl)cc3[nH]2)c(F)c1,83% (active),4%,-2,101% (active),inactive,inactive,inactive,inactive
CN(C)CCNc1ncnc2c1[nH]c1ccc(Br)cc12,7%,2%,-2,100% (active),inactive,inactive,inactive,inactive
NC(=O)c1sc(-n2cnc3ccc(OCC4CCNCC4)cc32)cc1OCc1ccccc1C(F)(F)F,62% (active),18%,-6,101% (active),inactive,inactive,inactive,inactive
CN(C)C(=O)CC(=O)NCc1c(Cl)cccc1Cl,2%,2%,-4,95% (active),inactive,inactive,inactive,inactive
CCc1cc(OC)c(C(=O)NC2CCN(C[C@H](O)c3ccnc4ccc(OC)cc34)CC2)cc1Br,56% (active),6%,2,98% (active),inactive,inactive,inactive,inactive
COc1c(CNCCCCCCNCc2c(OC)c(OC)c3ccccc3c2OC)c(OC)c2ccccc2c1OC,98% (active),100% (active),-2,96% (active),inactive,inactive,inactive,inactive
Cc1ccc(-c2nc(N3CCN(C(=O)c4ccco4)CC3)c3ccccc3n2)cc1,75% (active),-8%,3,90% (active),inactive,inactive,inactive,inactive
COc1ccc(-n2nc(C(=O)NCc3ccccc3OC)c3ccccc3c2=O)cc1,94% (active),2%,0,102% (active),inactive,inactive,inactive,inactive
Fc1ccc2[nH]c(-c3ccccc3)nc2c1CN1CCC(N2CCCC2)CC1,30%,2%,-2,100% (active),inactive,inactive,inactive,inactive
Cc1cccc2[nH]c(-c3ccc(-c4ccc(CNCc5ccccc5)cc4)cc3)nc12,90% (active),5%,-2,99% (active),inactive,inactive,inactive,inactive
Cc1cc(OCCCN2CCCCC2)ccc1NC(=O)COc1ccc(Cl)cc1C(=O)c1cc(C#N)cc(C(F)(F)F)c1,7%,23%,-5,87% (active),inactive,inactive,inactive,inactive
O=C1OC2(CN1CC1CCN(Cc3ccc(O)cc3Cl)C1)c1ccccc1-c1ccccc12 (stereo not given),84% (active),16%,2,84% (active),inactive,inactive,inactive,inactive
COc1ccc(C(C(=O)NC2CCN(C[C@H](O)c3ccnc4ccc(OC)cc34)CC2)N2CCN(c3ccc([N+](=O)[O-])cc3)CC2)cc1 (stereo not given in full),80% (active),17%,-3,99% (active),inactive,inactive,inactive,inactive
Cc1ccc2c(c1)NC[C@@]21CCN(C[C@@H](O)C2CCN(c3cc(C#N)ccn3)CC2)C[C@@H]1C,79% (active),28%,-2,90% (active),inactive,inactive,inactive,inactive
Cc1cc(N(C)C)nc(Nc2ccc(NC(=O)CCc3ccccc3)cc2)n1,84% (active),20%,1,100% (active),inactive,inactive,inactive,inactive

Compound,growth inhibition [1],inhibition [2],inhibition [3] [%],growth inhibition [4],outcome [5],outcome [6],outcome [7],outcome [8]
c1cncc(CCNCc2cccc(-c3ccc(-c4nc5ccccc5[nH]4)s3)c2)c1,97% (active),8%,-1,100% (active),inactive,inactive,inactive,inactive
C(=C(c1cccs1)c1cccs1)c1ccc(CNC2CCN(Cc3ccccc3)CC2)cc1,21%,40%,4,98% (active),inactive,inactive,inactive,inactive
N=C(N)c1ccc(NN=Cc2ccc(Oc3ccc(C(=N)N)cc3)cc2)cc1,100% (active),18%,0,99% (active),inactive,inactive,inactive,inactive
CC(=O)c1ccc(-n2ccnc2)cc1,-1%,-4%,-3,92% (active),inactive,inactive,inactive,inactive
CCN(CC)CCn1c(=N)n(CC(=O)c2ccc(-c3ccccc3)cc2)c2ccccc21,38%,32%,0,83% (active),inactive,inactive,inactive,inactive
O=C(NCC1CCN(Cc2ccc3c(c2)OCCO3)C1)c1cc(-c2cccc(C(F)(F)F)c2)cs1 (stereo not given),1%,31%,4,101% (active),inactive,inactive,inactive,inactive
CC(C)Cc1cnc2nc(N)nc(N)c2c1,-2%,66% (active),1,98% (active),inactive,inactive,inactive,inactive
COC(=O)c1cc(C(O)CNC(C)CCCc2ccccc2)ccc1O (stereo not given),97% (active),17%,0,99% (active),inactive,inactive,inactive,inactive
Cc1noc(-c2ccc3c(c2)CCN(CCC2CCC(NC(=O)c4cc5ccccc5[nH]4)CC2)CC3)n1 (stereo not given),41%,21%,-7,99% (active),inactive,inactive,inactive,inactive
COc1ccccc1-c1cccc(CNC2CCN(CC3Cn4c(=O)ccc5ccc(F)c3c54)CC2)c1 (stereo not given),-1%,30%,3,91% (active),inactive,inactive,inactive,inactive
Cc1cc(NCCc2ccccc2)nc(/N=C(\N)Nc2ccc(Cl)cc2)n1,100% (active),7%,4,102% (active),inactive,inactive,inactive,inactive
CC(C)c1sc(N2CCN(C)CC2)nc1C(=O)Nc1ccc(F)cc1C(F)(F)F,99% (active),3%,4,101% (active),inactive,inactive,inactive,inactive
COc1ccc(CCNCC(O)COc2nccc3c(S(=O)(=O)N4CCCNCC4)cccc23)cc1OC (stereo not given),-5%,59% (active),-6,96% (active),inactive,inactive,inactive,inactive
Nc1nc2c(ncn2OC[C@H]2COP(=O)(O)CO2)c(=O)[nH]1,32%,1%,-2,92% (active),inactive,inactive,inactive,inactive
N#Cc1ccc2c(c1)CCN(CCC1CCC(NC(=O)/C=C/c3ccc4ccccc4c3)CC1)CC2 (stereo not given),12%,20%,4,97% (active),inactive,inactive,inactive,inactive
O=C(Cc1cccnc1)N(Cc1ccc(-c2ccc(CNCc3cccnc3)cn2)cc1)C1CCN(Cc2ccccc2)CC1,6%,8%,-3,93% (active),inactive,inactive,inactive,inactive
Fc1ccccc1-c1cc(Nc2ccncc2)nc(-c2cccnc2)n1,89% (active),91% (active),3,103% (active),inactive,inactive,inactive,inactive
Cc1noc(C)c1-c1ccc2c(Nc3cccc4c3-c3ccccc3C4=O)c(C(=O)NCc3ccccc3I)cnc2c1,99% (active),27%,2,99% (active),inactive,inactive,inactive,inactive
N#CC(NC(=O)C=Cc1ccccc1)c1ccccc1 (stereo not given),3%,3%,-8,95% (active),inactive,inactive,inactive,inactive
COc1ccccc1N1CCN(C(C(=O)NCc2cccc(F)c2)c2ccc(C)cc2)CC1 (stereo not given),80% (active),4%,1,94% (active),inactive,inactive,inactive,inactive
